According to the supplement of paper PMC3334620:
Over roughly 33,000 sequences, “E-score (-0.5 to 0.5)” has its median near -0.021; the highest 2% begin near 0.32. Only a selection was taken, and the highest values are over-represented in it overall.

target: T1, Zap1 (UniProt P47043); assay: PBM E-score (8-mer binding enrichment) (E-score (-0.5 to 0.5)); higher = stronger / more preferred TF binding; conditions: protein concentration: 200 nM; construct: GST-full length
T1 sequence: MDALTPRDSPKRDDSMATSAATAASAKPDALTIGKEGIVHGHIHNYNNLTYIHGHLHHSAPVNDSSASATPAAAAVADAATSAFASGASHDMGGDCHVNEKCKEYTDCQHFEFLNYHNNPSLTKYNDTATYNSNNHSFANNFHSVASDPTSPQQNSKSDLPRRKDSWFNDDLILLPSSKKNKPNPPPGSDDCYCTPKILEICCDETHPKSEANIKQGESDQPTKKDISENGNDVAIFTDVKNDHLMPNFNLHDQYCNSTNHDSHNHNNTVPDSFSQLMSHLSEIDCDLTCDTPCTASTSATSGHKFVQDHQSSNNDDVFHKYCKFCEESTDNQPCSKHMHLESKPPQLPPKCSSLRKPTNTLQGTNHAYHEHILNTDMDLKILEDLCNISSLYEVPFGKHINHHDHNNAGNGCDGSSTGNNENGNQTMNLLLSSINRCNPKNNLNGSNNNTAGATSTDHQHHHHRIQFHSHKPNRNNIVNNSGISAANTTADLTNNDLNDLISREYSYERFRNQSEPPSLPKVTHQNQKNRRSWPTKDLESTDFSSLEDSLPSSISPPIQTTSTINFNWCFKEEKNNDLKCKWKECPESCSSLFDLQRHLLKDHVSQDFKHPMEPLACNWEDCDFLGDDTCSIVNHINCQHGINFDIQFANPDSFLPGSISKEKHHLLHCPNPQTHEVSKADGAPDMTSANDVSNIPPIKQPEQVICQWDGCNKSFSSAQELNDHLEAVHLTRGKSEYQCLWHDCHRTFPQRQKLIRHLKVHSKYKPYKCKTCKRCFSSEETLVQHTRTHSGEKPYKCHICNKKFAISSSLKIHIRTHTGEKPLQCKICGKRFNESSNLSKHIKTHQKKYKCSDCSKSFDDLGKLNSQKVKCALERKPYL
Experimental: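 Universal 'all 10-mer' protein binding microarrays (Agilent AMADID 015681) probed with GST-tagged S. cerevisiae TFs (full-length or DBD) made by in vitro transcription/translation (PURExpress), about 100-200 nM. Bound TF was detected with fluorescent anti-GST. Each ungapped 8-mer (which stands for itself and its reverse complement) is scored by the PBM enrichment score (E-score), a modified Wilcoxon-Mann-Whitney statistic from -0.5 to +0.5, computed with the Universal PBM Analysis Suite. Scale: above 0.35 generally sequence-specific binding.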

Compared with GGTAGTAC, CCAGCACA is lower in “PBM E-score” value: 0.248 for the first, -0.00996 for the second.

Compared with ATCGACCG, AAGTTATC is higher in “PBM E-score” value: -0.132 for the first, 0.0532 for the second.

Going from AGGTTATG to ATGTTATA, the “PBM E-score” value falls from 0.475 to -0.0204.

Compared with CTGTTATA, ACGTTATC is lower in “PBM E-score” value: 0.115 for the first, -0.101 for the second.

Going from AGGTTATC to ATGTTATG, the “PBM E-score” value falls from 0.463 to 0.158.

Going from CCGTTATA to AAGTTATG, the “PBM E-score” value rises from 0.103 to 0.181.

First: ACGTTATA
Second: CGGTTATA
The “PBM E-score” value of the first is lower: 0.137 for the first, 0.405 for the second.

Going from AGGTTATA to GAGTACAC, the “PBM E-score” value falls from 0.469 to -0.0741.

First: CGTTCCCA
Second: AAGCAATG
The “PBM E-score” value of the first is lower: -0.125 for the first, 0.0748 for the second.

Compared with GAGAATAA, ACGATCGT is higher in “PBM E-score” value: 0.0442 for the first, 0.0702 for the second.

First: ATACAGAA
Second: AGTCTAGA
The “PBM E-score” value of the first is higher: 0.0186 for the first, -0.295 for the second.

Compared with CTGAATGA, AGATAGCG is lower in “PBM E-score” value: 0.0581 for the first, -0.163 for the second.

First: AGGCCTTG
Second: ACATCCAA
The “PBM E-score” value of the first is lower: -0.0709 for the first, -0.00617 for the second.

Going from CAGTTATC to CGGTTATC, the “PBM E-score” value rises from 0.0632 to 0.424.

First: GCGTTATA
Second: GAGTTATA
The “PBM E-score” value of the first is higher: 0.218 for the first, 0.142 for the second.

Going from CTGTTATC to GGGTTATA, the “PBM E-score” value rises from 0.0763 to 0.474.

Going from GCACTGAA to AGAGCGTG, the “PBM E-score” value falls from -0.136 to -0.169.

First: AGCCACAA
Second: GAGTCAGA
The “PBM E-score” value of the first is higher: 0.153 for the first, -0.157 for the second.

Compared with AGAAGTAG, ACCACCCA is higher in “PBM E-score” value: -0.123 for the first, 0.252 for the second.

First: AGCACCCA
Second: ACCACCCC
The “PBM E-score” value of the first is lower: -0.0894 for the first, -0.00264 for the second.

Going from ACCACCCT to AGCACCCG, the “PBM E-score” value falls from 0.352 to 0.125.

Compared with AGCACCCT, GCAGGCTA is lower in “PBM E-score” value: 0.317 for the first, -0.25 for the second.

Compared with CTATTCGA, CCTAGCGC is higher in “PBM E-score” value: -0.0524 for the first, -0.0463 for the second.

Compared with AGCGATGG, ACGCAACC is higher in “PBM E-score” value: -0.195 for the first, 0.316 for the second.

Going from AGACAACC to CCACAACA, the “PBM E-score” value falls from 0.31 to 0.109.

First: CGACAACC
Second: CGACAACA
The “PBM E-score” value of the first is higher: 0.339 for the first, 0.0946 for the second.

Going from CCGCAACA to CCACAACC, the “PBM E-score” value rises from 0.162 to 0.411.

First: CCACAACG
Second: CCGCAACC
The “PBM E-score” value of the first is lower: 0.0128 for the first, 0.34 for the second.

Compared with GCAGTTAC, CCCAAGAC is lower in “PBM E-score” value: 0.109 for the first, -0.045 for the second.

First: GTTGAGAA
Second: AGTACTGG
The “PBM E-score” value of the first is higher: -0.027 for the first, -0.141 for the second.

First: GCGCTGTA
Second: CCCTAGGG
The “PBM E-score” value of the first is lower: -0.043 for the first, 0.41 for the second.

Compared with GCTTAAAC, CCCTAACC is higher in “PBM E-score” value: -0.0479 for the first, 0.33 for the second.

First: ACCTAGGG
Second: GCCTAACC
The “PBM E-score” value of the first is lower: 0.119 for the first, 0.125 for the second.

First: ACTTAACC
Second: CCCTAGGA
The “PBM E-score” value of the first is higher: 0.287 for the first, 0.0656 for the second.

Going from GCTTAACC to CCTTAACA, the “PBM E-score” value falls from 0.327 to 0.116.

Going from CCTTAACC to GCTTAACA, the “PBM E-score” value falls from 0.438 to -0.0361.

First: ACCTAACC
Second: CACTTTAC
The “PBM E-score” value of the first is higher: 0.269 for the first, 0.0657 for the second.

Going from AGGTCTCC to ACACTTTC, the “PBM E-score” value falls from 0.00142 to -0.104.

Compared with ATCCTCCG, ATCCAACG is higher in “PBM E-score” value: -0.238 for the first, -0.139 for the second.

Going from AATCAGTC to TCGCAACA, the “PBM E-score” value rises from -0.107 to -0.0496.

First: CCCTAAGG
Second: CCCTAAGC
The “PBM E-score” value of the first is higher: 0.402 for the first, -0.159 for the second.

First: CCCTAAGA
Second: CGGGCGAG
The “PBM E-score” value of the first is higher: 0.263 for the first, -0.0126 for the second.

Compared with CCCACCCG, TCCACCCA is lower in “PBM E-score” value: 0.324 for the first, -0.233 for the second.

First: GCCACCCA
Second: CCCACCCC
The “PBM E-score” value of the first is lower: -0.0281 for the first, 0.149 for the second.

First: CCCACCCA
Second: ACCACCCG
The “PBM E-score” value of the first is higher: 0.323 for the first, 0.184 for the second.

Compared with GTCTTCTA, CTGATGGA is lower in “PBM E-score” value: -0.0319 for the first, -0.254 for the second.

Compared with GTCCTTGA, GACCTTGA is higher in “PBM E-score” value: 0.113 for the first, 0.34 for the second.

Compared with AACCTTGA, GACCTTGC is lower in “PBM E-score” value: 0.429 for the first, 0.133 for the second.

Going from AACCTTGC to TACCTTGA, the “PBM E-score” value rises from 0.305 to 0.337.

Going from CACCTTGA to TACCTTCA, the “PBM E-score” value rises from 0.179 to 0.255.

Compared with AACCTTGT, CTAGGGAC is lower in “PBM E-score” value: 0.229 for the first, -0.0705 for the second.

Compared with CAAAACTC, GTCTCCCA is lower in “PBM E-score” value: 0.0001 for the first, -0.252 for the second.

Compared with GTAAAGGA, CATAAACG is higher in “PBM E-score” value: -0.0539 for the first, 0.0839 for the second.

Going from AGGTAAGA to TGGTAACA, the “PBM E-score” value falls from 0.125 to 0.0812.

Compared with GGGTAACA, CGGTAATA is lower in “PBM E-score” value: 0.334 for the first, 0.219 for the second.

Compared with CGGTAACA, AGGTAACA is higher in “PBM E-score” value: 0.253 for the first, 0.344 for the second.

Going from GTGTAACA to AGGTAATA, the “PBM E-score” value rises from 0.0444 to 0.263.

First: AAGTAACA
Second: CGGTAACG
The “PBM E-score” value of the first is lower: -0.0158 for the first, 0.0507 for the second.

Going from GGGTAATA to CGGTAACC, the “PBM E-score” value rises from 0.348 to 0.47.

First: ATGAGCAT
Second: ACCTGAGT
The “PBM E-score” value of the first is higher: 0.049 for the first, 0.0343 for the second.

Going from GTGACGCA to TCTCTTCA, the “PBM E-score” value falls from 0.0591 to -0.139.

Going from AAGGGCGC to TCTACACA, the “PBM E-score” value rises from 0.0237 to 0.0487.

Going from AGGTAACG to GGGTAAAA, the “PBM E-score” value rises from 0.19 to 0.306.

Compared with GGGTAACC, GGGTAAAC is lower in “PBM E-score” value: 0.46 for the first, 0.194 for the second.

Compared with AGGTAACC, AGGTAACT is lower in “PBM E-score” value: 0.441 for the first, 0.237 for the second.

First: CAGGAGGG
Second: AATTCACC
The “PBM E-score” value of the first is higher: 0.143 for the first, 0.0819 for the second.

Compared with AGTCCTCC, AAAGCAGG is higher in “PBM E-score” value: -0.144 for the first, -0.075 for the second.

Going from CGGTGACA to GAGTGACC, the “PBM E-score” value rises from 0.193 to 0.239.

Going from GGGTGACC to AGGTGACA, the “PBM E-score” value falls from 0.385 to 0.0888.

First: AGGTGACG
Second: GGGTGACA
The “PBM E-score” value of the first is lower: 0.182 for the first, 0.252 for the second.

Going from CGGTGACG to AGGTGACC, the “PBM E-score” value rises from 0.0241 to 0.393.

First: CGGTGACC
Second: TAAGACTA
The “PBM E-score” value of the first is higher: 0.327 for the first, -0.0191 for the second.

Going from TGACAAAA to CAAGTGTA, the “PBM E-score” value falls from 0.152 to -0.0404.

Going from AGCCCCCT to AAGATGCG, the “PBM E-score” value rises from -0.406 to -0.058.

Compared with AAGAGGGA, ATACTCTA is higher in “PBM E-score” value: -0.199 for the first, -0.0192 for the second.

First: CGCCACTC
Second: GTAGGTAA
The “PBM E-score” value of the first is lower: -0.113 for the first, 0.199 for the second.

Compared with ATAGGTTC, CTAGGTTC is lower in “PBM E-score” value: 0.138 for the first, 0.0156 for the second.

Compared with ATAGGTTA, ATAGGTTG is lower in “PBM E-score” value: 0.46 for the first, 0.16 for the second.

Going from GTAGGTTA to CTAGGTCA, the “PBM E-score” value falls from 0.39 to 0.117.

Compared with CTAGGTTA, GTAGGTGA is lower in “PBM E-score” value: 0.42 for the first, 0.0614 for the second.

Compared with AAGCACGT, CGGTTAGC is higher in “PBM E-score” value: -0.3 for the first, 0.151 for the second.

First: CCAATTAC
Second: ACCAAATC
The “PBM E-score” value of the first is higher: 0.103 for the first, 0.0501 for the second.

Going from AACTACCA to AGTATCCG, the “PBM E-score” value falls from 0.179 to -0.013.

Compared with AGGTCTGA, CCTAGAGG is higher in “PBM E-score” value: -0.0295 for the first, 0.366 for the second.

Compared with ACTAGAGG, CCTAGAGA is lower in “PBM E-score” value: -0.0174 for the first, -0.0434 for the second.

First: GTAATGCA
Second: GAAGGGAA
The “PBM E-score” value of the first is higher: -0.157 for the first, -0.194 for the second.

Compared with AAGGGGGA, GAAGGGTA is higher in “PBM E-score” value: -0.245 for the first, 0.421 for the second.

With TAAGGGTA the “PBM E-score” value was 0.433.
